Molecules are shown by their SMILES. Results filed as inconclusive are left out. A number with no mark means an inactive call. The source made the active and inactive calls. Calls follow the shape of the dose curve; as a rule, active = well fitted curve in the direction sought with a large enough effect; inconclusive = small, poorly fitted or top-dose-only effect, or another doubt; inactive = no such curve, though single readings can be large; an effect the other way counts as inactive or inconclusive.

Experiment [1] addresses Rap guanine nucleotide exchange factor 3 (Homo sapiens) (UniProt O95398). In words: Confirmatory qHTS for agonist of cAMP-regulated guanine nucleotide exchange factor 3 (EPAC1) (AID 1645881).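 Also: EPAC1 catalysed release of BODIPY-GDP from Rap1B seen as fluorescence loss; 100% = effect of cAMP agonist control; nearly all actives have a fitted effect of over 75% in size.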 In general terms: Quantitative high-throughput screening tests each substance at several concentrations.
Experiment [2] addresses Rap guanine nucleotide exchange factor 4 (Homo sapiens) (UniProt Q8WZA2). The experiment in a line: Confirmatory qHTS for agonist of cAMP-regulated guanine nucleotide exchange factor 4 (EPAC2) (AID 1645884).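 Also: nucleotide exchange releases bodipy-GDP from Rap1 and this lowers its fluorescence; % is scaled to controls: 0 for no effect and ±100 for the full control effect; nearly all actives have a fitted effect of over 65% in size.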
Experiment [3] has the same target. The experiment in a line: Confirmatory qHTS for antagonist of cAMP-regulated guanine nucleotide exchange factor 4 (EPAC2) (AID 1645885). Also: nearly all actives have a fitted effect of over 25% in size. Also: potency is read from the fitted curve at half-maximal effect. As to activity change, negative = inhibition: % is scaled to controls: 0 for no effect and ±100 for the full control effect.
For experiment [4], the target named is Rap guanine nucleotide exchange factor 3 (Homo sapiens) (UniProt O95398). In words: Counterscreen qHTS for antagonist of cAMP-regulated guanine nucleotide exchange factor 3 (EPAC1) (AID 1645888).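 Also: fluorescence loss as bound BODIPY-GDP is released from Rap1B; % of control where 0% means no effect.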 The gist of the method:
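Measured: fluorescence of BODIPY-GDP bound to Rap1B, which falls as exchange proceeds. Conditions include 50 uM competing GDP, 5 and 30 min reads, and a later cAMP challenge for antagonist detection.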
A general note: The purpose of a counterscreen is to sort out artefacts and off-target activity.

Sequence of Rap guanine nucleotide exchange factor 3 (Homo sapiens) (O95398 whole entry, looked up): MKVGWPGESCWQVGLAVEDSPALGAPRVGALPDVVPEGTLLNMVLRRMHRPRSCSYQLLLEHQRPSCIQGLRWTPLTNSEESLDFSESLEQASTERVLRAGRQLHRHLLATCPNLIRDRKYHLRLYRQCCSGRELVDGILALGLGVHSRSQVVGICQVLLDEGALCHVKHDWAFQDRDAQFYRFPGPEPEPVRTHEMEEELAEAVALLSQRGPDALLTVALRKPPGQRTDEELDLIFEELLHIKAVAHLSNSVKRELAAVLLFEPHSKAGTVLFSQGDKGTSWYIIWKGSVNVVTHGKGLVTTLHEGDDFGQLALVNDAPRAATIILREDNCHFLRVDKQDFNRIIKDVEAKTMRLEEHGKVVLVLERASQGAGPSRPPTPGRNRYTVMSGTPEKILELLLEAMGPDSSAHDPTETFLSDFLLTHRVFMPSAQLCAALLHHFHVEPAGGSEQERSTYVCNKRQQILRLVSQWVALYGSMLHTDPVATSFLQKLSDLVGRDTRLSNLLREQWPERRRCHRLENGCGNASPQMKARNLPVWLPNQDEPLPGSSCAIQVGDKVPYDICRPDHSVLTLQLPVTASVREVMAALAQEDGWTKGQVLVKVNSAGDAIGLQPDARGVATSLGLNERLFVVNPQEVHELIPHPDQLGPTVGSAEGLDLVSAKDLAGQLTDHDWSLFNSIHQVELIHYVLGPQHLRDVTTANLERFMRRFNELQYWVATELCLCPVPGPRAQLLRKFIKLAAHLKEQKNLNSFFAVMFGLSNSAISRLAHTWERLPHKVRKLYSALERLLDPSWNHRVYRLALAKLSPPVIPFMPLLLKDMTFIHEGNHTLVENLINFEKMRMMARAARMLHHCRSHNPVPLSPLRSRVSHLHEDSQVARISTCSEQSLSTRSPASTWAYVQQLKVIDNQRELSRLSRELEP
Sequence of Rap guanine nucleotide exchange factor 4 (Homo sapiens) (Q8WZA2 whole entry, looked up): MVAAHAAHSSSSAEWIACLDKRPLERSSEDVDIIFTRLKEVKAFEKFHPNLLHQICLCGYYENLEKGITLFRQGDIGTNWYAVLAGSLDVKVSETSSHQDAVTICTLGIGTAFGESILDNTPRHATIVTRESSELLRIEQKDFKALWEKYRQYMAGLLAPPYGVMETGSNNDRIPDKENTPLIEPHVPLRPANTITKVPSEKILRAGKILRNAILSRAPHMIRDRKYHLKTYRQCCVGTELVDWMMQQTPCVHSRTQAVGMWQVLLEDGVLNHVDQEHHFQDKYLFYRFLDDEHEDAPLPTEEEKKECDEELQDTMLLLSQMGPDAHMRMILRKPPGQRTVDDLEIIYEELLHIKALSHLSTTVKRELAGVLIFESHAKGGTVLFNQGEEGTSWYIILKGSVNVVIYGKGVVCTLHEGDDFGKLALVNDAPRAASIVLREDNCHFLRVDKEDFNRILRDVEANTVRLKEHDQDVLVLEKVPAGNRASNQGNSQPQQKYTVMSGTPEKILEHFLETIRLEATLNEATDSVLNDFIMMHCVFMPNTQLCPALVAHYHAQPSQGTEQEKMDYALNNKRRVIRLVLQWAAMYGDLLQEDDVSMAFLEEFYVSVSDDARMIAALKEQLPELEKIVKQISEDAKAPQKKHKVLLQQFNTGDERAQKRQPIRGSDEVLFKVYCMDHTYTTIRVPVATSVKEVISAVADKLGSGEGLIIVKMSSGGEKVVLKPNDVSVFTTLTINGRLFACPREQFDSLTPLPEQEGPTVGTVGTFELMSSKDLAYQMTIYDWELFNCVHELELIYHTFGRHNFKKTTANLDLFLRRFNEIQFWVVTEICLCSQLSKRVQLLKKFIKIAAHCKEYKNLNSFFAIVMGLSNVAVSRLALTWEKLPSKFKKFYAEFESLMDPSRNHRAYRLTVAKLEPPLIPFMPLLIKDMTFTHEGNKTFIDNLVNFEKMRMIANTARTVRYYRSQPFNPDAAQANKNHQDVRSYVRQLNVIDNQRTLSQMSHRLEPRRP

`COc1ccccc1C(C(=O)c1ccccc1)c1ccc(O)cc1` (centres undefined): the Potency entry in experiment [1] and in experiment [3] was “inactive” in each case. Besides, in experiment [2], the activation was 3.15% [at 17.1 µM, percent relative to cAMP agonist control]. Moreover, in experiment [4], the activity change, negative = inhibition was -22.7% [at 30.8 µM].
With `NC(=O)C1CCN(C(=O)c2ccc3c(=O)n(Cc4cccc(Br)c4)c(=S)[nH]c3c2)CC1`, the Potency result in experiment [1] and in experiment [3] was “inactive” throughout. In experiment [2], the activation was 7.22% [at 17.1 µM, percent relative to cAMP agonist control]. Also, the activity change, negative = inhibition in experiment [4] is -4.35% [at 30.8 µM].
On to `Cc1cccc(Nc2nnc(SC/C(O)=C(\C#N)c3nc4ccccc4[nH]3)s2)c1`, for which the Potency entry in experiment [1], in experiment [2], in experiment [3] and in experiment [4] was “inactive” throughout.
Turning to `O=C1C(=O)c2ccc(-c3ccccc3)cc2-c2ccccc21`, the Potency entry in experiment [1], in experiment [2], in experiment [3] and in experiment [4] was “inactive” in each case.
As for `Cc1ccc(CNc2nc(NCc3ccccc3)nc3ccsc23)c(C)c1`, the Potency entry in experiment [1], in experiment [2], in experiment [3] and in experiment [4] was “inactive” each time.
With `CCc1nc2sc3ccccc3c(=O)c2c(=O)n1Cc1ccco1`, the Potency entry in experiment [1], in experiment [2] and in experiment [4] was “inactive” in each case. Moreover, the Potency in experiment [3] is 75.7 µM (active).
Turning to `CN(C)c1ccc(-c2[nH][nH]c(=O)c2NC(=O)c2ccccn2)cc1`, the Potency result in experiment [1], in experiment [2], in experiment [3] and in experiment [4] was “inactive” throughout.
As for `COc1ccc(-n2c(NC(=O)c3ccco3)c(C#N)c3nc4ccccc4nc32)cc1`, the Potency result in experiment [1], in experiment [2], in experiment [3] and in experiment [4] was “inactive” in each case.
As to `CCc1nc2c(OCC3CCCCC3)cccn2c1N(C)C(=O)c1ccc(C)cc1`, the Potency result in experiment [1], in experiment [2], in experiment [3] and in experiment [4] was “inactive” in each case.
Take `CCOc1cc(-c2ccc(OC(=O)c3ccccc3)c(OC)c2)cc(=O)c2c(C)oc(C)c12`: the Potency entry in experiment [1], in experiment [2] and in experiment [4] was “inactive” throughout. In experiment [3], the outcome was “inactive [at 12.7 µM]”.
On to `CCCc1nc2ccc(C(=O)OC)cn2c1Cc1ccc(C)cc1`, for which the Potency entry in experiment [1], in experiment [2], in experiment [3] and in experiment [4] was “inactive” throughout.
On to `O=C1CCCC2=C1C(c1ccc(O)c(O)c1)Nc1ccc3ccccc3c12` (centres undefined), for which the Potency entry in experiment [1], in experiment [2], in experiment [3] and in experiment [4] was “inactive” each time.
In the case of `COc1ccc(Nc2cc(C(=O)NCCCN3CCN(c4ccccc4F)CC3)c3ccccc3n2)c(OC)c1`, the Potency result in experiment [1], in experiment [2], in experiment [3] and in experiment [4] was “inactive” throughout.
Take `C=C(C)COc1ccc(-c2[nH]ncc2-c2ccccc2OC)c(O)c1`: the Potency result in experiment [1] and in experiment [3] was “inactive” throughout. In addition, the activation in experiment [2] is 16.3% [at 17.1 µM, percent relative to cAMP agonist control]. In addition, the activity change, negative = inhibition in experiment [4] is 6.08% [at 30.8 µM].
On to `O=C(Nc1sc2c(c1C(=O)O)CCCC2)c1ccc(Cl)cc1`, for which the Potency entry in experiment [1] and in experiment [3] was “inactive” each time. Also, the activation in experiment [2] was 1.39% [at 17.1 µM, percent relative to cAMP agonist control]. Further, in experiment [4], the activity change, negative = inhibition was -8.59% [at 30.8 µM].
With `O=c1cc(-c2ccccc2)[nH]n1-c1nc2ccccc2s1`, the Potency entry in experiment [1] and in experiment [3] was “inactive” each time. Besides, in experiment [2], the activation was 11.1% [at 17.1 µM, percent relative to cAMP agonist control]. In addition, the activity change, negative = inhibition in experiment [4] is 2.08% [at 30.8 µM].
In the case of `CSc1ccccc1C(=O)N(C)C(c1ccccc1)c1ccccc1`, the Potency result in experiment [1], in experiment [2] and in experiment [4] was “inactive” each time. Further, the Potency in experiment [3] was 26.9 µM (active).
For the compound `C=CS(=O)(=O)N(Cc1ccccc1Br)[C@H](CO)CC(C)C`, the Potency result in experiment [1] and in experiment [3] was “inactive” in each case. Besides, the activation in experiment [2] was 1.88% [at 17.1 µM, percent relative to cAMP agonist control]. Also, the activity change, negative = inhibition in experiment [4] was -13.6% [at 30.8 µM].
For `N#Cc1c(NC(=O)CSc2ncnc3sccc23)oc(-c2ccco2)c1-c1ccco1`, the Potency entry in experiment [1], in experiment [2] and in experiment [4] was “inactive” in each case. For the same compound, in experiment [3], the Potency is 84.9 µM (active).
`Cc1ccc(Nc2nnc(-c3ccc(C)c(S(N)(=O)=O)c3)c3ccccc23)cc1`: the Potency result in experiment [1], in experiment [2] and in experiment [4] was “inactive” in each case. In addition, the outcome in experiment [3] is “inactive [at 12.7 µM]”.
For `Cc1cccc(Nc2nnc(-c3ccc(N4CCOCC4)c([N+](=O)[O-])c3)c3ccccc23)c1`, the Potency entry in experiment [1], in experiment [2], in experiment [3] and in experiment [4] was “inactive” throughout.
With `CCOc1ccccc1NC(=O)C1CCN(c2nc(-c3ccc(OC)cc3)no2)CC1`, the Potency entry in experiment [1] and in experiment [3] was “inactive” in each case. In addition, the activation in experiment [2] was 2.09% [at 17.1 µM, percent relative to cAMP agonist control]. For the same compound, the activity change, negative = inhibition in experiment [4] is -14.4% [at 30.8 µM].
Take `COc1cc2c(cc1OC)C(c1cccs1)N(C(=O)C(C)C)CC2` (centres undefined): the Potency result in experiment [1], in experiment [2], in experiment [3] and in experiment [4] was “inactive” each time.
In the case of `Cc1ccc(N(Cc2cccs2)C(=O)c2ccc(Br)o2)cc1`, the Potency entry in experiment [1], in experiment [2], in experiment [3] and in experiment [4] was “inactive” each time.
Regarding `Cn1c(=O)c2c(-c3ccccc3Br)n(Cc3ccccc3)cc2n(C)c1=O`, the Potency result in experiment [1], in experiment [2], in experiment [3] and in experiment [4] was “inactive” throughout.
On to `N#CCCN(CCC#N)S(=O)(=O)c1ccc(C(=O)Nc2nnc(C3=COCCO3)o2)cc1`, for which the Potency entry in experiment [1], in experiment [2], in experiment [3] and in experiment [4] was “inactive” throughout.

Values taken from PubChem BioAssay (NCATS).
